From PubChem
In the library only some 4.1% were active in any assay of this set; here they are far more common.
DAX1 inh-1: inhibits human nuclear receptor DAX1 | P51843 | HEK293 Gal4-DAX1 luciferase reporter, luminescence | inhibition, % at 6.75 µM | 340,000 compounds, 0.99% hits | AID 504766;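 active = inhibition above the mean over all tested compounds plus 3 SD, cut at about 4.2% in these data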;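 note: inhibition shows as a rise in luminescence from relieved DAX1 repression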
Target sequence (P51843 207-470 limits assumed): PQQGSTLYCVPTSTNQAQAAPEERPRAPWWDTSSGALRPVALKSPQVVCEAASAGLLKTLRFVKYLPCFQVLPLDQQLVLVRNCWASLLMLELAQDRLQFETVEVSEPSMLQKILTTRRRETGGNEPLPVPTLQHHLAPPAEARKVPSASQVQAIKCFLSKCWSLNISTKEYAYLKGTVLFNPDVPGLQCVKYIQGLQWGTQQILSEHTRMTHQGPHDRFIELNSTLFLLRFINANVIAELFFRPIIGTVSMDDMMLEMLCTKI
hcDAF-12 act: H. contortus DAF-12 activation, primary screen; 370,000 compounds, 1.4% hits; activation, % at 6.8 µM; HEK293 hcDAF-12 lit1-tk-luc reporter, luminescence; 0% DMSO, 100% Δ7-dafachronic acid; AID 652067;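 active = activation above the mean of all tested compounds plus 3 SD, cut at about 5.5% in these data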
hgDAF12 agonist: hgDAF-12 agonism, primary luciferase screen; HEK293 GAL4-hgDAF12 UAS-luciferase reporter, agonist luminescence; normalized to butyrate control; activation, % at 6.8 µM; 370,000 compounds, 1.8% hits; AID 687014;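 active = activation above a cutoff set at the mean of all screened compounds plus 3 SD, cut at about 10% in these data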
DAX1 inh-2: DAX1 (NR0B1) inhibition, primary screen. 370,000 compounds, 1.1% hits. inhibition, % at 6.8 µM. HEK293T StAR-luciferase reporter, SF-1/DAX-1 repression relief;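 active = inhibition above the mean over all tested compounds plus 3 SD, cut at about 3.6% in these data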;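 note: higher inhibition means more luminescence from relief of DAX-1 repression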
ssDAF12 agonist: activators of S. stercoralis DAF-12 nuclear receptor; 370,000 compounds, 1% hits; HEK293 ssDAF-12/GRIP1 lit1-tk-luc reporter, luminescence; % of 3 µM dafachronic acid response; AID 652126; activation, % at 6.8 µM;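 active = activation above the mean over all tested compounds plus 3 SD, cut at about 0.9% in these data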
LXR ag: counter-screen for hcDAF-12 agonists: agonists of human LXR-beta. AID 743027. activation, % at 6.8 µM. shares compounds with hcDAF-12 act. 3,400 tested, under 10 active. HEK293 Gal4-LXR tk-luc reporter, luminescence, 24 h; normalized: DMSO 0%, positive control 100%;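 active = mean percent activation of the reporter above a cutoff set as the average over tested compounds plus their standard deviation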
hcDAF12 ag: confirmation of H. contortus DAF-12 agonists. shares compounds with hcDAF-12 act. HEK293 hcDAF-12 lit1-tk-luc reporter, luminescence; % of Δ7-dafachronic acid response. activation, % at 6.8 µM. 3,400 compounds, 61% hits;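 active = mean activation across triplicate tests above the threshold derived from the earlier primary screen, cut at about 5.5% in these data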
hgDAF12 conf: hgDAF-12 agonism, confirmation assay; shares compounds with hgDAF12 agonist; activation, % at 6.8 µM; AID 743050; HEK293 GAL4-hgDAF12 luciferase reporter, agonist mode; percent of butyrate response; 3,300 compounds, 80% hits;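 active = mean activation over triplicate wells above the hit cutoff derived from the earlier primary screen, cut at about 11% in these data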
LXRb DAF12 ctr: counter-screen for DAF-12 agonists: agonists of human LXR-beta; HEK293 Gal4-LXR luciferase reporter, 24 h; activation, % at 6.8 µM; shares compounds with hgDAF12 agonist; 3,300 tested, under 10 active; AID 743051;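 active = mean activation of the triplicate above a set limit carried over from the primary screen, none filed active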
Hits are given with their value; 0 = inactive; - = not tested or not shown.

SMILES | DAX1 inh-1 | hcDAF-12 act | hgDAF12 agonist | DAX1 inh-2 | ssDAF12 agonist | LXR ag | hcDAF12 ag | hgDAF12 conf | LXRb DAF12 ctr
O=C(CNC(=O)c1ccccc1F)c1ccccc1 | 0 | 7.0 | 17 | 0 | 1.1 | 0 | 0 | 14 | 0
O=C(Nc1ccc2nccnc2c1)c1cnccn1 | 0 | 6.7 | 0 | 0 | 0 | 0 | 0 | - | -
CC(C)n1cnc2cc(NCc3nc4ccccc4n3C)ccc21 | 0 | 6.7 | 14 | 0 | 0 | 0 | 6.1 | 11 | 0
COc1cccc(CNC(=O)c2cccc(NC(=O)C3=C(C)OCCS3)c2)c1 | 0 | 0 | 0 | 0 | 0 | - | - | - | -
COc1ccc(NC(=S)Nc2ccccn2)cc1 | 0 | 11 | 15 | 0 | 1.7 | 0 | 0 | 13 | 0
Cc1nc2nc(-c3cccs3)[nH]c2cc1Br | 0 | 8.9 | 23 | 0 | 1.0 | 0 | 8.3 | 22 | 0
Cc1cccc(OCCn2c(=O)sc3ccccc32)c1 | 0 | 0 | 0 | 0 | 0 | - | - | - | -
CC(C)NC(=O)c1ccc(NC(=O)CC2SC(N3CCCC3)=NC2=O)cc1 (stereo not drawn) | 0 | 0 | 0 | 0 | 0 | - | - | - | -
COc1ccc(C(=O)N/C(=C\c2cn(S(=O)(=O)N(C)C)c3ccccc23)C(=O)N2CCN(C)CC2)cc1OC | 0 | 0 | 0 | 0 | 0 | - | - | - | -
Cc1nc(-c2coc3cc(O)c(C)cc3c2=O)cs1 | 0 | 10 | 13 | 0 | 0 | 0 | 10.0 | 15 | 0
COC(=O)N1CCC[C@H]1c1cccc2[nH]cc(C)c12 | - | 0 | 0 | 0 | 0 | - | - | - | -
O=C(Nc1nc2ccccc2s1)C1=NN(c2ccccc2)C(=O)CC1 | 0 | 6.8 | 0 | 0 | 0 | 0 | 0 | - | -
O=C(/C=C/c1cccc(Br)c1)N1CCN(c2cccc(C(F)(F)F)c2)CC1 | 0 | 0 | 0 | 0 | 0 | - | - | - | -
c1ccc(OCc2nc3ccccc3s2)cc1 | 5.8 | 8.6 | 14 | 0 | 1.6 | 0 | 5.9 | 18 | 0
Cc1nc2scc(-c3cccs3)c2c(=O)[nH]1 | 0 | 0 | 0 | 0 | 0 | - | - | - | -
O=c1cc(-c2ccccc2)[nH]c2nc3ccccc3n12 | 0 | 11 | 14 | 3.7 | 1.5 | 0 | 15 | 19 | 0
O=C(OCC#CCSc1nnc(-c2cccc3ncccc23)o1)c1ccc(F)cc1 | - | 0 | 0 | - | 0 | - | - | - | -
Cc1ccnc(NC(=O)c2cc3cc(F)ccc3s2)c1 | 0 | 9.9 | 22 | 0 | 2.4 | 0 | 8.4 | 19 | 0
O=C(/C=C/c1ccccc1Cl)Nc1ccccc1 | - | 16 | 20 | 0 | 2.6 | 0 | 16 | 25 | 0
N#CCc1nc2n(n1)Cc1ccccc1-2 | 0 | 0 | 0 | 0 | 0 | - | - | - | -
O=C(O)C1=C[C@@H](c2ccc3c(c2)OCO3)C[C@@H](OCc2ccc(CO)cc2)O1 | 0 | 0 | 0 | 0 | 0 | - | - | - | -
O=C(Nc1ccccc1)c1cc2ccc3ccccc3c2s1 | 4.4 | 12 | 15 | 0 | 2.8 | 0 | 9.8 | 16 | 0
O=C(Nc1ccc(Br)cc1)O[C@@H]1CC[C@@]23CCCN2C(=O)CCC[C@H]3C1 | - | 0 | 0 | - | 0 | - | - | - | -
CCC1(C)Nc2ccccc2C(=O)N1O (stereo not drawn) | 0 | 0 | 0 | 0 | 0 | - | - | - | -
C[C@H]1[C@@H](OC(=O)Nc2cc(Cl)ccc2Cl)CC[C@@]23CCCN2C(=O)CCC[C@@H]13 | - | 0 | 0 | - | 0 | - | - | - | -
Nc1ccccc1N1C(=O)c2cccc3cccc(c23)C1=O | - | 6.7 | 0 | 0 | 0 | 0 | 0 | - | -
CCNc1nc(Cl)nc(NCCOc2ccc(C)cc2)n1 | 0 | 0 | 0 | 0 | 0 | - | - | - | -
O=C(OCc1cn(Cc2ccccc2)nn1)N1CCCC1 | - | 0 | 0 | 0 | 0 | - | - | - | -
CC(C)c1ccc2c(c1)[C@H]1OCC[C@H]1[C@@H](c1cccs1)N2 | 0 | 14 | 0 | 0 | 0 | 0 | 0 | - | -
